According to PubChem BioAssay (NCATS):
Records with an inconclusive call do not appear. Calls of active or inactive are those of the source. Unless noted, calls follow the shape of the full dose curve.

Legend:
[1] = qHTS drug screen for cell cycle checkpoint inhibitors in PARPi-resistant BRCA-mutant ovarian cancer cell lines. (AID 1963452); details: PEO1/OlaR viability, CellTiter-Glo luminescence, 96 h, stronger effect = lower value
Outline: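 PEO1, PEO4 and PEO1/OlaR ovarian cancer cells, 600 per well, exposed 96 h at 37C to a dilution series. Viability read by CellTiter-Glo luminescence, normalized to DMSO and empty wells; activity summarized as Z-AUC.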

[2] = qHTS Assay for Lipid Storage Modulators (AID 1519); details: Drosophila S3 cells, BODIPY lipid droplet/cell ratio, laser cytometry, cells loaded with oleic acid; for activity change, negative = inhibition: at 57.5 µM (top of the series); as to activity change, negative = inhibition: % is scaled to controls: 0 for no effect and ±100 for the full control effect
Outline: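 Cells seeded at 5,000 per well were treated with compounds over a concentration series and loaded with oleic acid (400 uM, as added). Lipid droplet fluorescence (488 nm excitation, 500-530 nm channel) was read by laser-scanning cytometry and normalized to 20 uM Triacsin C.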

[3] = Validation of Assay for Modulators of Lamin A Splicing (AID 1459; active = well fitted curve in the direction sought with a large enough effect in the signal ratio; the % refers to the signal ratio;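 also: cells exposed to compound for two days before reading; 0% is about no effect; ratio rise marks activators and ratio drop marks inhibitors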)
Outline: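 Splicing correction read as GFP (500-530 nm) over DsRed2 (575-640 nm) object intensity after 48 h compound exposure of reporter HeLa S3 clones (600 cells/well, 2% FBS medium); ancitabine and cycloheximide titrations, 0.5% DMSO as vehicle.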

[4] = molecular target: ATP-dependent DNA helicase Q1 (Homo sapiens) (UniProt P46063); assay: qHTS Validation Assay for Inhibitors of RecQ-Like Dna Helicase 1 (RECQ1) (AID 2353; active = well fitted curve in the direction sought with a large enough effect; an effect the other way counts as inactive or inconclusive;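 also: plate controls were DMSO vehicle for no effect and enzyme-free control for full effect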)
Outline: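 50 nM RECQ1T1 preincubated 15 min with compound in Tris pH 8.0 buffer with MgCl2, DTT, Tween-20 and 2.5 ug/ml poly(dI-dC); started with 200 nM TAMRA/BHQ-2 forked duplex and 2 mM ATP. Unwinding read as fluorescence (525/598 nm), two reads 2 h apart.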

[5] = molecular target: Galactokinase (Homo sapiens) (UniProt P51570); assay: qHTS Validation Assay for Inhibitors of Human Galactokinase (GALK) (AID 493189; active = well fitted curve in the direction sought with a large enough effect; an effect the other way counts as inactive or inconclusive; also: 0% is about no effect)
Outline: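 Inhibition was measured as remaining ATP, detected by luciferase luminescence after a 1 h room-temperature reaction. Final conditions: 5 nM GALK, 100 uM galactose, 35 uM ATP, pH 8.0 HEPES buffer.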

[6] = measured here: PEO1 parental Z-AUC
[7] = measured here: cell count channel max response
[8] = measured here: lipid channel max response

Sequence of Galactokinase (Homo sapiens) (P51570 whole entry, looked up): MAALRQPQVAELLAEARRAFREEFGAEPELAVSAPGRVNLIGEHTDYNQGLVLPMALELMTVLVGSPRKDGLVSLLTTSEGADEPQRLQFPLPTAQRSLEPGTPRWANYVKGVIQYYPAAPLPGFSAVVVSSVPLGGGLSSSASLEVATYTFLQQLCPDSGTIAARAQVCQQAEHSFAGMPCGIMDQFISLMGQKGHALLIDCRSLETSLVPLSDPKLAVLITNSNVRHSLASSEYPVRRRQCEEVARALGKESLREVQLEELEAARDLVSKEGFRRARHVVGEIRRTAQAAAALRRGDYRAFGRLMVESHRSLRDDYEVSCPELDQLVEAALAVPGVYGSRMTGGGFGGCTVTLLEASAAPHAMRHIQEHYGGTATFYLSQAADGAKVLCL
Sequence of ATP-dependent DNA helicase Q1 (Homo sapiens) (P46063 whole entry, looked up): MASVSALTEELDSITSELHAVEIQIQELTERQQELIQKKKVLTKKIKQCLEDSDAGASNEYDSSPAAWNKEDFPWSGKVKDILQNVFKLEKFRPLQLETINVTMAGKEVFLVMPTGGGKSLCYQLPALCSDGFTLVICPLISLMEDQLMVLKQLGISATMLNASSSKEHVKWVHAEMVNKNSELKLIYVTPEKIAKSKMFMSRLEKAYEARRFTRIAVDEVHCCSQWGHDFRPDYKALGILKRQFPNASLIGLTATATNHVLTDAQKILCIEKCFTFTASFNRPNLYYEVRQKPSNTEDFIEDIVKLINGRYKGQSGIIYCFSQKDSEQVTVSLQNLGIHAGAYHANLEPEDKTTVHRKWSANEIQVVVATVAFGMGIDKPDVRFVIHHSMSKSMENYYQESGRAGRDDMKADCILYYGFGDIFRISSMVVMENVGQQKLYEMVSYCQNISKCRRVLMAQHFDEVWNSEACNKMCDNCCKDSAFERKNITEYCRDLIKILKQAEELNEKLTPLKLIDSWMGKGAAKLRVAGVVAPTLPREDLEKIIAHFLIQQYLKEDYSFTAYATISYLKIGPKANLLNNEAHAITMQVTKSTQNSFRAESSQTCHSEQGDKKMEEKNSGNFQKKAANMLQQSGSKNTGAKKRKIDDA

For `CC(=O)O[C@@]12CO[C@@H]1C[C@H](O)[C@@]1(C)C(=O)[C@H](O)C3=C(C)[C@@H](O)C[C@@](O)([C@@H](OC(=O)c4ccccc4)[C@H]21)C3(C)C`, the Z-AUC [1] was 1.05 (inactive), the Z-AUC [1, 6] was 0.322 and the Z-AUC ([1]; measured here: PEO4 Z-AUC) was 0.492.
For `O=C1CC(c2ccc(O)cc2)Oc2cc(O)cc(O)c21` (stereo not drawn), the activity change, negative = inhibition [2] was 9.01% (inactive), the max response [2, 7] was -5.6% and the max response [2, 8] was 4.14%.
With `Cn1c(/C=C/CO)c(CO)c2c1C(=O)C=C(N1CC1)C2=O` the Z-AUC [1] was -0.176 (inactive), the Z-AUC [1, 6] was -0.939 and the Z-AUC ([1]; measured here: PEO4 Z-AUC) was -0.899.
With `Cc1[nH]ncc1-c1cc2nc([C@@H]3CC4CCN3CC4)[nH]c(=O)c2s1` the Z-AUC [1] was 0.732 (inactive), the Z-AUC [1, 6] was 0.621 and the Z-AUC ([1]; measured here: PEO4 Z-AUC) was 0.645.
For `COC12C(COC(N)=O)C3=C(C(=O)C(C)=C(N)C3=O)N1CC1C2N1C` (stereo not drawn), the Z-AUC [1] was -0.24 (inactive), the Z-AUC [1, 6] was 0.0826 and the Z-AUC ([1]; measured here: PEO4 Z-AUC) was -0.134.
With `COC[C@H]1OC(=O)c2coc3c2[C@@]1(C)C1=C(C3=O)[C@@H]2CC[C@H](O)[C@@]2(C)C[C@H]1OC(C)=O` the Z-AUC [1] was 0.029 (inactive), the Z-AUC [1, 6] was -0.102 and the Z-AUC ([1]; measured here: PEO4 Z-AUC) was 0.779.
For `Cc1c(N)nc([C@H](CC(N)=O)NC[C@@H](N)C(N)=O)nc1C(=O)N[C@H](C(=O)N[C@@H](C)[C@H](O)[C@@H](C)C(=O)N[C@@H](C(=O)NCCc1nc(-c2nc(C(=O)NCCC[S+](C)C)cs2)cs1)[C@@H](C)O)C(O[C@H]1O[C@H](CO)[C@H](O)[C@@H](O)[C@H]1O[C@H]1O[C@H](CO)[C@@H](O)[C@H](OC(N)=O)[C@@H]1O)c1cnc[nH]1` (stereo partly drawn), the Z-AUC [1] was -0.673 (inactive), the Z-AUC [1, 6] was -1.76 and the Z-AUC ([1]; measured here: PEO4 Z-AUC) was 0.233.
With `COc1cc(C)[nH]c(=O)c1CNC(=O)c1c(C)n([C@H](C)C2CCN(CC(F)(F)F)CC2)c2ccccc12` the Z-AUC [1] was 1.18 (inactive), the Z-AUC [1, 6] was 0.708 and the Z-AUC ([1]; measured here: PEO4 Z-AUC) was 0.343.
With `CC(=O)OC[C@H]1O[C@@H]([S-])[C@H](OC(C)=O)[C@@H](OC(C)=O)[C@@H]1OC(C)=O.CC[PH+](CC)CC.[Au]` the Z-AUC [1] was -0.477 (inactive), the Z-AUC [1, 6] was -0.483 and the Z-AUC ([1]; measured here: PEO4 Z-AUC) was -0.599.
In the case of `CCCCCCC(C)(C)c1cc(O)c2c(c1)OC(C)(C)C1CC=C(CO)C[C@H]21` (stereo partly drawn), the Z-AUC [1] is reported as 1.02 (inactive), the Z-AUC [1, 6] is reported as 0.553 and the Z-AUC ([1]; measured here: PEO4 Z-AUC) is reported as 0.644.
With `N#CC(O[C@@H]1O[C@H](CO[C@@H]2O[C@H](CO)[C@@H](O)[C@H](O)[C@H]2O)[C@@H](O)[C@H](O)[C@H]1O)c1ccccc1` (stereo partly drawn) the Z-AUC [1] was 0.897 (inactive), the Z-AUC [1, 6] was 0.644 and the Z-AUC ([1]; measured here: PEO4 Z-AUC) was 0.881.
In the case of `C[C@@]12OC(=O)[C@]1([C@@H](O)[C@@H]1C=CCCC1)NC(=O)[C@@H]2CCCl`, the Z-AUC [1] is reported as -0.972 (inactive), the Z-AUC [1, 6] is reported as -1.61 and the Z-AUC ([1]; measured here: PEO4 Z-AUC) is reported as -1.64.
For `C[C@@H]1CC[C@@]2(OC1)O[C@H]1C[C@H]3[C@@H]4CC=C5C[C@@H](O[C@@H]6O[C@H](CO)[C@@H](O[C@@H]7O[C@@H](C)[C@H](O)[C@@H](O)[C@H]7O)[C@H](O)[C@H]6O[C@@H]6O[C@@H](C)[C@H](O)[C@@H](O)[C@H]6O)CC[C@]5(C)[C@H]4CC[C@]3(C)[C@H]1[C@@H]2C`, the Z-AUC [1] was 0.183 (inactive), the Z-AUC [1, 6] was -0.31 and the Z-AUC ([1]; measured here: PEO4 Z-AUC) was -0.496.
With `CN1C(=O)[C@@H](NC(=O)[C@H](CCC(F)(F)F)[C@H](CCC(F)(F)F)C(N)=O)N=C(c2ccccc2)c2ccccc21` the Z-AUC [1] was -0.603 (inactive), the Z-AUC [1, 6] was 0.158 and the Z-AUC ([1]; measured here: PEO4 Z-AUC) was -0.105.
In the case of `C/C=C(\C)C(=O)N[C@@H](c1ccccc1)[C@@H](O)C(=O)O[C@H]1C[C@@]2(O)[C@@H](OC(=O)c3ccccc3)[C@@H]3[C@]4(OC(C)=O)CO[C@@H]4C[C@H](O)[C@@]3(C)C(=O)[C@H](OC(C)=O)C(=C1C)C2(C)C`, the Z-AUC [1] is reported as -2.81 (inactive), the Z-AUC [1, 6] is reported as -2.97 and the Z-AUC ([1]; measured here: PEO4 Z-AUC) is reported as -3.26.
In the case of `C[C@@H](C1CC[C@@]2(O)C3=CC(=O)[C@@H]4C[C@@H](O)[C@@H](O)C[C@]4(C)[C@H]3CC[C@]12C)[C@H](O)CCC(C)(C)O` (stereo partly drawn), the Z-AUC [1] is reported as 0.596 (inactive), the Z-AUC [1, 6] is reported as 0.976 and the Z-AUC ([1]; measured here: PEO4 Z-AUC) is reported as 1.02.
In the case of `CO[C@H]1CCC(O[C@H]2C[C@H]([C@]3(C)CC[C@]4(C[C@H](O)[C@@H](C)[C@@H]([C@@H](C)/C=C(\C)C(=O)[C@H](C)C[C@H](C)C(=O)O)O4)O3)O[C@]3(O[C@@H]([C@H]4O[C@@](O)(CO)[C@H](C)C[C@@H]4C)C[C@@H]3C)[C@@H]2C)O[C@@H]1C` (stereo partly drawn), the Z-AUC [1] is reported as -1.49 (inactive), the Z-AUC [1, 6] is reported as -1.68 and the Z-AUC ([1]; measured here: PEO4 Z-AUC) is reported as -1.99.
In the case of `CC(C)(O)/C=C\C(=O)[C@](C)(O)[C@H]1[C@H](O)C[C@]2(C)[C@@H]3CC=C4[C@@H](C=C(O)C(=O)C4(C)C)[C@]3(C)C(=O)C[C@@]12C`, the Z-AUC [1] is reported as -2.52 (inactive), the Z-AUC [1, 6] is reported as -1.67 and the Z-AUC ([1]; measured here: PEO4 Z-AUC) is reported as -2.46.
For `O=C(O)CNC(=O)C1C(=O)N(C2CCCCC2)C(=O)N(C2CCCCC2)C1=O`, the Z-AUC [1] was 0.43 (inactive), the Z-AUC [1, 6] was 0.47 and the Z-AUC ([1]; measured here: PEO4 Z-AUC) was 0.437.
For `Cn1c(COP(=O)(NCCBr)NCCBr)cnc1[N+](=O)[O-]`, the Z-AUC [1] was 0.865 (inactive), the Z-AUC [1, 6] was 0.833 and the Z-AUC ([1]; measured here: PEO4 Z-AUC) was 1.09.
With `CC(N[C@H]1C[C@@H]1c1ccccc1)c1ccc2c(c1)OCCO2` (stereo partly drawn) the Z-AUC [1] was -0.77 (inactive), the Z-AUC [1, 6] was 0.195 and the Z-AUC ([1]; measured here: PEO4 Z-AUC) was -0.131.
For `CC(C)[C@]12O[C@H]1[C@@H]1O[C@@]13[C@@]1(C)CCC4=C(COC4=O)[C@@H]1C[C@@H]1O[C@@]13C2=O`, the Z-AUC [1] was -1.63 (inactive), the Z-AUC [1, 6] was -0.566 and the Z-AUC ([1]; measured here: PEO4 Z-AUC) was -1.17.
For `CC(C)(NC(=O)O[C@@H]1CN2CCC1CC2)c1csc(-c2ccc(F)cc2)n1`, the Z-AUC [1] was 1.16 (inactive), the Z-AUC [1, 6] was 0.982 and the Z-AUC ([1]; measured here: PEO4 Z-AUC) was 1.29.
For `CCCC[N+]1(C)C2CC(OC(=O)C(CO)c3ccccc3)CC1C1OC12` (stereo not drawn), the outcome [3] was “inactive”, the activity change, negative = inhibition [2] was -1.49% (inactive) and the max response [2, 7] was 13.3%. For the same compound, the max response [2, 8] was 13.7%, the outcome [4] was “inactive” and the outcome [5] was “inactive”.
For `Nc1ncnc2c1ncn2[C@@H]1O[C@H](COP(=O)(O)CP(=O)(O)OP(=O)(O)O)[C@H](O)[C@H]1O`, the outcome [3] was “inactive”, the outcome [4] was “inactive” and the outcome [5] was “inactive”.
